Inconclusive results are not listed. A call without a number means that no potency is given here. Active and inactive are the calls of the source. Calls follow the shape of the dose curve; as a rule, active = well fitted cell-killing curve with a large enough effect; inconclusive = small, poorly fitted or top-dose-only effect; inactive = flat fitted curve, though single readings scatter.
Assay: qHTS of pediatric cancer cell lines to identify multiple opportunities for drug repurposing: Primary screen for control Hh wild type fibroblast cells (AID 1347106); also: nearly all actives have a fitted effect of over 55% in size
Conditions: Hh wild-type fibroblast viability, CellTiter-Glo luminescence, 48 h; series mostly up to 46 µM
Procedure, shortened: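 Viability after 48 h compound treatment at 37C, 500-1,000 cells/well, read as ATP luminescence with CellTiter-Glo. Primary screens used 11-point (MIPE, 0.78 nM-46 µM) or 8-point (NPC, 0.59 nM-46 µM) final concentrations; follow-up screens used 11-point dilutions.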
With `Cc1ncc([N+](=O)[O-])n1CCO` the Potency was “inactive”.
For `Cc1onc(-c2ccccc2Cl)c1C(=O)N[C@@H]1C(=O)N2[C@@H]1SC(C)(C)[C@@H]2C(=O)O`, the Potency was “inactive”.
With `NC(=O)c1cccc(N)c1` the Potency was “inactive”.
In the case of `CCC(=O)O[C@]1(C(=O)SCF)[C@H](C)C[C@H]2[C@@H]3C[C@H](F)C4=CC(=O)C=C[C@]4(C)[C@@]3(F)[C@@H](O)C[C@@]21C`, the Potency is reported as “inactive”.
For `S=P(N1CC1)(N1CC1)N1CC1`, the Potency was “inactive”.
With `O=C(NCC1CN(c2ccc(N3CCOCC3=O)cc2)C(=O)O1)c1ccc(Cl)s1` (stereo unspecified) the Potency was “inactive”.
In the case of `CC1CC2C3CCC4=CC(=O)C=C[C@]4(C)[C@@]3(F)[C@@H](O)C[C@]2(C)[C@@]1(O)C(=O)CO` (stereo partly specified), the Potency is reported as “inactive”.
In the case of `NC1(c2ccc(-c3nc4ccn5c(=O)[nH]nc5c4cc3-c3ccccc3)cc2)CCC1`, the Potency is reported as “inactive”.
In the case of `CS(=O)(=O)c1ccc([C@@H](O)[C@@H](CO)NC(=O)C(Cl)Cl)cc1`, the Potency is reported as “inactive”.
In the case of `CC1(C)[C@H](C(=O)O)N2C(=O)C[C@H]2S1(=O)=O`, the Potency is reported as “inactive”.
With `CC1=C(C(=O)O)N2C(=O)[C@@H](NC(=O)C(N)c3ccccc3)[C@H]2SC1` (stereo partly specified) the Potency was “inactive”.
For `Nc1nc(=S)c2[nH]cnc2[nH]1`, the Potency was “inactive”.
In the case of `CCn1cc(C(=O)O)c(=O)c2cc(F)c(N3CCN(C)CC3)cc21`, the Potency is reported as “inactive”.
With `NNC(=O)c1ccncc1` the Potency was “inactive”.
For `CCCc1cc(C(N)=S)ccn1`, the Potency was “inactive”.
For `CCN(C)C(=O)Oc1cccc([C@H](C)N(C)C)c1`, the Potency was “inactive”.
With `O=c1oc2c(O)c(O)cc3c(=O)oc4c(O)c(O)cc1c4c23` the Potency was “inactive”.
In the case of `CC(=O)[C@H]1CC[C@H]2[C@@H]3CCC4=CC(=O)CC[C@]4(C)[C@H]3CC[C@]12C`, the Potency is reported as “inactive”.
In the case of `COc1cc2nc(N3CCCN(C)CC3)nc(NC3CCN(Cc4ccccc4)CC3)c2cc1OC`, the Potency is reported as 16.6 µM (active).
With `CCCCc1oc2ccc(NS(C)(=O)=O)cc2c1C(=O)c1ccc(OCCCN(CCCC)CCCC)cc1` the Potency was “inactive”.
For `N=C(N)c1ccc(OCCCCCOc2ccc(C(=N)N)cc2)cc1`, the Potency was “inactive”.
With `CNNCc1ccc(C(=O)NC(C)C)cc1` the Potency was “inactive”.
For `CO[C@@]12[C@H](COC(N)=O)C3=C(C(=O)C(C)=C(N)C3=O)N1C[C@@H]1N[C@@H]12`, the Potency was “inactive”.
With `Cc1ccc(S(=O)(=O)N[C@@H](Cc2ccccc2)C(=O)CCl)cc1` the Potency was “inactive”.
With `Oc1c(Cl)cc(Cl)c2cccnc12` the Potency was “inactive”.
For `COc1cc(NCc2ccc3nc(N)nc(N)c3c2C)cc(OC)c1OC`, the Potency was “inactive”.
In the case of `CCc1c2c(nc3ccc(OC(=O)N4CCC(N5CCCCC5)CC4)cc13)-c1cc3c(c(=O)n1C2)COC(=O)[C@]3(O)CC`, the Potency is reported as “inactive”.
In the case of `N[C@@H](Cc1ccc(O)c(O)c1)C(=O)O`, the Potency is reported as “inactive”.
With `CNS(=O)(=O)Cc1ccc2[nH]cc(CCN(C)C)c2c1` the Potency was “inactive”.
For `CCCc1nc(C)c2c(=O)[nH]c(-c3cc(S(=O)(=O)N4CCN(CC)CC4)ccc3OCC)nn12`, the Potency was “inactive”.
In the case of `CNC(=O)c1cc(Oc2ccc(NC(=O)Nc3ccc(Cl)c(C(F)(F)F)c3)cc2)ccn1`, the Potency is reported as “inactive”.

— PubChem BioAssay (NCATS)
Potency is read from the fitted curve at half-maximal effect.
